Laboratory results published in the supplement of paper PMC11732987, “Enantioselective OTUD7B fragment discovery through chemoproteomics screening and high-throughput optimisation” (Communications Chemistry, 2025).

Columns and labels:
Assay in all cases: log2 ratio of Biotin-Ahx-Ub-VS probe labelling (fragment/DMSO); higher = less target engagement (more negative = stronger competition), active = hit call of the paper (q ≤ 0.05, log2 ratio ≤ -1)
Details in all cases: compound concentration: 200 uM; treatment time: 3 h
[1] = compound: CC(C)CN(C1CC1)C(=O)CCl
How it was run: (§1)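 Average log2 ratios of fragment over vehicle were obtained by unpaired t-test from global-median-normalised Spectronaut label-free quantities. Proteins with ≥2 unique peptides were included. HEK293T lysate (495 µg per sample) was treated in triplicate with fragment at 200 µM or vehicle for 3 h, then with Biotin-Ahx-Ub-VS at 0.5 µM final for 1 h, and labelled DUBs were NeutrAvidin-enriched and run by diaPASEF LC-MS/MS.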

[2] = compound: CC(NC(=O)CCl)c1cccs1
How it was run: as §1

[3] = compound: CC1CCCCC1NC(=O)CCl
How it was run: as §1

[4] = compound: CC1CCCCN1C(=O)CCl
How it was run: as §1

[5] = compound: CC1CN(CC(C)O1)C(=O)CCl
How it was run: as §1

[6] = compound: CN(C1CCCCC1)C(=O)CCl
How it was run: as §1

[7] = compound: Cc1cc(NC(=O)CCl)no1
How it was run: as §1

[8] = compound: Cc1cccc(NC(=O)CCl)c1
How it was run: as §1

[9] = compound: Cc1nc(NC(=O)CCl)sc1C
How it was run: as §1

[10] = compound: Cc1nnc(NC(=O)CCl)s1
How it was run: as §1

[11] = compound: Cl.Cc1ncsc1CNC(=O)CCl
How it was run: as §1

[12] = compound: ClCC(=O)N1CCCCCCC1
How it was run: as §1

[13] = compound: ClCC(=O)NC(C1CC1)C1CC1
How it was run: as §1

[14] = compound: ClCC(=O)NC1(CCCC1)C#N
How it was run: as §1

[15] = compound: ClCC(=O)NCC1CCC1
How it was run: as §1

[16] = compound: ClCC(=O)NCC1CCCO1
How it was run: as §1

[17] = compound: ClCC(=O)NCc1ccco1
How it was run: as §1

[18] = compound: ClCC(=O)Nc1cccc(Cl)c1
How it was run: as §1

Measured: log2 ratio of Biotin-Ahx-Ub-VS probe labelling

BAP1 (UniProt Q92560)
Sequence of UniProt Q92560 (Q92560 whole entry): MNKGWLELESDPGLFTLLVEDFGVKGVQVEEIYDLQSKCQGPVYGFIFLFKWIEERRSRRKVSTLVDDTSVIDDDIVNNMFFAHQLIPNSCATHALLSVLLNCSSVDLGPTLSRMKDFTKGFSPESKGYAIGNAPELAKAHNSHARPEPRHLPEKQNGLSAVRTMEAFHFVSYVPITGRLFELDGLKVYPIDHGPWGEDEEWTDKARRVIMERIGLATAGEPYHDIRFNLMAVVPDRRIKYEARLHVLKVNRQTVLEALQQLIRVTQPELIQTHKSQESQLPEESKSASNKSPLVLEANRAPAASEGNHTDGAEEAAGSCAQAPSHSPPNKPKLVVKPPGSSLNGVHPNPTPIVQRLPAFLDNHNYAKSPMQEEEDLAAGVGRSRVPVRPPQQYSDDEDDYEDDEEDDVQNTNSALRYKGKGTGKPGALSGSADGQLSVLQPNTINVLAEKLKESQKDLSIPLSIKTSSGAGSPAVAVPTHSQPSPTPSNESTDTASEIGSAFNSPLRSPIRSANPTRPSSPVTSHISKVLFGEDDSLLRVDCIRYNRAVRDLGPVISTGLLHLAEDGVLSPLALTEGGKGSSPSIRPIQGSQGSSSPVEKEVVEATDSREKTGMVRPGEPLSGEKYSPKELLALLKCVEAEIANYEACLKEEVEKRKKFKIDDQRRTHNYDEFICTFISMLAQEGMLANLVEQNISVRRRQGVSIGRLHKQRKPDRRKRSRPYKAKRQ
active: [2] -2.33 | [3] -1.53 | [7] -2.59 | [8] -1.83 | [9] -1.05 | [10] -1.34 | [11] -2.85 | [14] -3.06 | [15] -1.81 | [17] -1.81 | [18] -2.97
inactive: [1] 0.0148 | [4] -0.422 | [5] -0.661 | [6] -0.252 | [12] -0.0644 | [13] -0.654 | [16] -0.549

YOD1 (UniProt Q5VVQ6)
Sequence of UniProt Q5VVQ6 (Q5VVQ6 whole entry): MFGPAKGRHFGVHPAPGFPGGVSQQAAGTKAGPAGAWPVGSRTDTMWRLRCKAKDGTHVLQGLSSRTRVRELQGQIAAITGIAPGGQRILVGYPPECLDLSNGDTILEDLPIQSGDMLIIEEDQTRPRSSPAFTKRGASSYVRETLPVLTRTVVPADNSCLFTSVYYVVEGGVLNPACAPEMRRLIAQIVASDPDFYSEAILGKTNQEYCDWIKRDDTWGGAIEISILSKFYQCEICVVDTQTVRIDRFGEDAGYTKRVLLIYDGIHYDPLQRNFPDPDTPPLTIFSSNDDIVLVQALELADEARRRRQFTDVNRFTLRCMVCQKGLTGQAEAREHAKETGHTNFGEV
inactive: [1] 0.253 | [2] 0.0444 | [3] 0.0365 | [4] -0.412 | [5] -0.152 | [6] 0.18 | [7] -0.323 | [8] -0.308 | [9] 0.241 | [10] -0.155 | [11] -0.266 | [12] 0.106 | [14] 0.0345 | [15] 0.0106 | [16] 0.189 | [17] 0.0867 | [18] -0.836

PSMD7 (UniProt P51665)
Sequence of UniProt P51665 (P51665 whole entry): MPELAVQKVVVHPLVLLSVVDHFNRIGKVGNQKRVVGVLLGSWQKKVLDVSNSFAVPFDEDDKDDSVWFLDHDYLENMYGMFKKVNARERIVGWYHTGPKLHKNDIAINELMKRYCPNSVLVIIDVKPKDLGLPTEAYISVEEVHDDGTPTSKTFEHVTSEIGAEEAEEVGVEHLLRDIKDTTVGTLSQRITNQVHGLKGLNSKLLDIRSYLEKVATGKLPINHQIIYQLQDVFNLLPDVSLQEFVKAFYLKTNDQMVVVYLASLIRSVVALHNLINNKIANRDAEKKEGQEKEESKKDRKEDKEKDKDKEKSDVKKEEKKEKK
inactive: [1] -0.0028 | [2] -0.0716 | [3] 0.132 | [4] -0.25 | [5] -0.394 | [6] -0.133 | [7] -0.0871 | [8] -0.0249 | [9] 0.0653 | [10] -0.0837 | [11] -0.291 | [12] -0.184 | [14] -0.279 | [15] -0.286 | [16] 0.0364 | [17] -0.47 | [18] -0.124

USP10 (UniProt Q14694)
Sequence of UniProt Q14694 (Q14694 whole entry): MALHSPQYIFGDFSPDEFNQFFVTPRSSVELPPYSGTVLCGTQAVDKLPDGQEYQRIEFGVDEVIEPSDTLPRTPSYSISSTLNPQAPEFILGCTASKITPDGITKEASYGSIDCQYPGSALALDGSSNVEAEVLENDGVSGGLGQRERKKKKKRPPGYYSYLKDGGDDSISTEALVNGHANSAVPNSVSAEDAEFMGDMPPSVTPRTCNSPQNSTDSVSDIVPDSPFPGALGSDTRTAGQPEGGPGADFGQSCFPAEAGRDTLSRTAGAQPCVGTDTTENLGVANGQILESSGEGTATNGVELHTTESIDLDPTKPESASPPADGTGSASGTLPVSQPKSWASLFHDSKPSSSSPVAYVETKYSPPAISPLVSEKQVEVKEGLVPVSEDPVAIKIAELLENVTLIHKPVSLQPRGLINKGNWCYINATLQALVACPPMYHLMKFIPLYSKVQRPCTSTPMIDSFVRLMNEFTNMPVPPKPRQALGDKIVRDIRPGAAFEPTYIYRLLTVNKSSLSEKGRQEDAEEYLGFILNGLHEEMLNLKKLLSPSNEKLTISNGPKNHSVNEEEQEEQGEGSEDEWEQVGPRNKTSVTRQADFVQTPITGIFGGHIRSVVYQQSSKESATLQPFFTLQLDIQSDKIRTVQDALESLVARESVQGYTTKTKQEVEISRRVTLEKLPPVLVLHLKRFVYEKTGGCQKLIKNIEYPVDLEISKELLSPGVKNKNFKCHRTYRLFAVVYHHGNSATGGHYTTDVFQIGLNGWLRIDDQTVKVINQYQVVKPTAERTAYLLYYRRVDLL
inactive: [1] -0.156 | [2] -0.0602 | [3] -0.0935 | [4] -0.0758 | [5] -0.166 | [6] -0.0336 | [7] -0.0298 | [8] -0.165 | [9] -0.0878 | [10] -0.256 | [11] -0.128 | [12] -0.22 | [13] -0.045 | [14] 0.0316 | [15] -0.0499 | [16] -0.115 | [17] -0.0176 | [18] -0.249

USP34 (UniProt Q70CQ2)
inactive: [1] -0.0417 | [2] -0.172 | [3] -0.119 | [4] -0.00177 | [5] -0.247 | [6] -0.0987 | [7] -0.256 | [8] -0.0637 | [9] -0.0566 | [10] -0.451 | [11] -0.0758 | [12] -0.0409 | [13] -0.194 | [14] -0.0189 | [15] 0.000583 | [16] 0.219 | [17] -0.146 | [18] -0.774

EIF3F (UniProt O00303)
Sequence of UniProt O00303 (O00303 whole entry): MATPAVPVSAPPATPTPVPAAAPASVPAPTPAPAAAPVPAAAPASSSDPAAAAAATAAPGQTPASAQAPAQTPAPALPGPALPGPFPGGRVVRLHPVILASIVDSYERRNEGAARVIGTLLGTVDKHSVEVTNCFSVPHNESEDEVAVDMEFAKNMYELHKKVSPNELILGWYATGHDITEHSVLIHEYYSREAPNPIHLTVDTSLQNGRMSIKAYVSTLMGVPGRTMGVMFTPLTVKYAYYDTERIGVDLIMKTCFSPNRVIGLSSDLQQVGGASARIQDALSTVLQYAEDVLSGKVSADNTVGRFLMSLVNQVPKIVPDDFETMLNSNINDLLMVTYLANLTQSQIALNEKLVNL
inactive: [1] -0.0929 | [2] -0.197 | [3] -0.16 | [4] -0.0889 | [5] -0.424 | [6] -0.158 | [7] -0.0386 | [8] -0.0785 | [9] 0.0404 | [10] -0.0892 | [11] -0.495 | [12] -0.124 | [14] -0.132 | [15] -0.235 | [16] 0.0109 | [17] 0.0785 | [18] -0.0247

OTUD6B (UniProt Q8N6M0)
active: [18] -1.19
inactive: [1] 0.0114 | [2] -0.285 | [3] 0.0184 | [4] -0.269 | [5] -0.538 | [6] -0.0327 | [7] -0.167 | [8] -0.274 | [9] -0.338 | [10] -0.283 | [11] -0.0694 | [12] -0.286 | [14] -0.29 | [15] -0.356 | [16] 0.00691 | [17] -0.225

USP39 (UniProt Q53GS9)
Sequence of UniProt Q53GS9 (Q53GS9 whole entry): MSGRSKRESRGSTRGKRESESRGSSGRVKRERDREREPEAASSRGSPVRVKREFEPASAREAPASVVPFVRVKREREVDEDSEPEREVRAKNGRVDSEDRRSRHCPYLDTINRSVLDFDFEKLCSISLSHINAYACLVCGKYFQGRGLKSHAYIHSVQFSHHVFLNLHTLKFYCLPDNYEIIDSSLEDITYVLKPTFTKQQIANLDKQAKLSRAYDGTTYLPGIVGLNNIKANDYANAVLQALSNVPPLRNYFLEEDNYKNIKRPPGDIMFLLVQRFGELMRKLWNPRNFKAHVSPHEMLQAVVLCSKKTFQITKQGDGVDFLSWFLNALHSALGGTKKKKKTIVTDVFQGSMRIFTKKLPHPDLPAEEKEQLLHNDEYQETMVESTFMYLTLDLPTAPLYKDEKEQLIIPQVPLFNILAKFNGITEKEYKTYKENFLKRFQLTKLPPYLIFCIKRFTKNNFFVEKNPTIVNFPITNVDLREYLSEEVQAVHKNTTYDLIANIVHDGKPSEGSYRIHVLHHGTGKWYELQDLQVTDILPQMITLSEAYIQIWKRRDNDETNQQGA
inactive: [1] -0.169 | [2] -0.144 | [3] -0.231 | [4] -0.11 | [5] -0.122 | [6] 0.248 | [7] -0.329 | [8] -0.224 | [9] 0.121 | [10] -0.07 | [11] 0.28 | [12] 0.0652 | [14] -0.079 | [15] -0.0869 | [16] -0.101 | [17] -0.0526 | [18] 0.19

ALG13 (UniProt Q9NP73)
inactive: [1] 0.0397 | [2] -0.0404 | [3] -1.07 | [4] 0.242 | [5] 0.125 | [6] -0.757 | [7] -0.0979 | [8] 0.249 | [9] 0.182 | [10] -0.152 | [11] -0.305 | [12] -0.0228 | [13] 0.189 | [14] 0.017 | [15] 0.00528 | [16] 0.149 | [17] -0.6 | [18] 0.292

UniProt Q8TE49
inactive: [1] -0.309 | [2] -0.893 | [4] -0.301 | [5] -0.547 | [6] -0.46 | [7] -0.679 | [8] -0.769 | [9] -0.452 | [10] -0.537 | [11] -0.377 | [12] -0.312 | [15] -0.802 | [16] -0.46 | [17] -0.215
active: [3] -1.99 | [14] -1.15 | [18] -1.29

USP7 (UniProt Q93009)
inactive: [1] -0.278 | [2] -0.0253 | [3] -0.0899 | [4] -0.604 | [5] -0.322 | [6] -0.42 | [7] -0.32 | [8] -0.48 | [9] -0.237 | [10] -0.376 | [11] 0.00818 | [12] -0.609 | [13] -0.307 | [14] -0.186 | [15] -0.0702 | [16] -0.207 | [17] -0.0794 | [18] -0.98

USP19 (UniProt O94966)
inactive: [1] 0.00416 | [2] -0.0254 | [3] -0.108 | [4] -0.341 | [5] -0.267 | [6] -0.381 | [7] -0.558 | [8] -0.285 | [9] -0.171 | [10] -0.607 | [11] 0.00124 | [12] -0.175 | [14] -0.0817 | [15] 0.0408 | [16] 0.0949 | [17] -0.207 | [18] -0.681

UniProt Q9P2H5
Sequence of UniProt Q9P2H5 (Q9P2H5 whole entry): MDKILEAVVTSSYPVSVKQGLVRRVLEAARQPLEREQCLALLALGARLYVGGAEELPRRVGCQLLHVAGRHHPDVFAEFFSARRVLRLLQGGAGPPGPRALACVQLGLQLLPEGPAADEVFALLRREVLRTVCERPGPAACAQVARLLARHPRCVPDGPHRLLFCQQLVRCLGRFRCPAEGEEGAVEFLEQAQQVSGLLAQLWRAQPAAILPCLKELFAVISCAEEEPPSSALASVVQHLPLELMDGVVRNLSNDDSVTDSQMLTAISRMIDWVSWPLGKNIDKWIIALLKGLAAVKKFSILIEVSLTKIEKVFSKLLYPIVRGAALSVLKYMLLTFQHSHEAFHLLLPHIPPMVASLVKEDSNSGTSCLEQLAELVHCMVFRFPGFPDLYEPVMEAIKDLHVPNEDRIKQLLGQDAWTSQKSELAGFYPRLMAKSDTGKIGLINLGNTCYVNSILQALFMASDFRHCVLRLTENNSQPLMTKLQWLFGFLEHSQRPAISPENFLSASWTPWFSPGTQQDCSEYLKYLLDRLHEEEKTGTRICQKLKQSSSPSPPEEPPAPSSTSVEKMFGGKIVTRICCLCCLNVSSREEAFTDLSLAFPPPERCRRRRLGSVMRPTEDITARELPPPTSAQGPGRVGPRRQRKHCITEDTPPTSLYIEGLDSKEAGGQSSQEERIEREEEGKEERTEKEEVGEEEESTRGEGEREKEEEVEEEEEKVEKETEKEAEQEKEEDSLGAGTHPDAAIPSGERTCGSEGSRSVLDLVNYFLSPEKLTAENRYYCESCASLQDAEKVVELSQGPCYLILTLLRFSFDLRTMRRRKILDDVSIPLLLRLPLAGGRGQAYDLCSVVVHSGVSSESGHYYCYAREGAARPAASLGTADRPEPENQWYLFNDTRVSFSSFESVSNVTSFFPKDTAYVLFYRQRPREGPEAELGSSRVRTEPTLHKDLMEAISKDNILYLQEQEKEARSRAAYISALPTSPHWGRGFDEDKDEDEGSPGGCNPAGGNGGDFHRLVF
inactive: [1] -0.166 | [2] -0.204 | [3] 0.0516 | [4] -0.0828 | [5] -0.259 | [6] -0.335 | [7] 0.0945 | [8] -0.217 | [9] -0.0782 | [10] -0.183 | [11] -0.0813 | [12] -0.0714 | [14] -0.237 | [15] -0.322 | [16] -0.138 | [17] -0.105 | [18] -0.631

USP24 (UniProt Q9UPU5)
active: [18] -1.4
inactive: [1] -0.191 | [2] -0.0286 | [3] -0.426 | [4] -0.579 | [5] -0.301 | [6] -0.575 | [7] -0.201 | [8] -0.537 | [9] -0.319 | [10] -0.639 | [11] -0.322 | [12] -0.475 | [14] -0.116 | [15] 0.00205 | [16] 0.122 | [17] -0.238

USP4 (UniProt Q13107)
inactive: [1] 0.153 | [2] 0.162 | [3] -0.162 | [4] -0.204 | [5] -0.321 | [6] -0.349 | [7] -0.155 | [8] -0.256 | [9] 0.0368 | [10] -0.309 | [11] -0.0374 | [12] -0.0039 | [14] -0.169 | [15] 0.0544 | [16] 0.132 | [17] -0.0646 | [18] -0.558

EIF3H (UniProt O15372)
Sequence of UniProt O15372 (O15372 whole entry): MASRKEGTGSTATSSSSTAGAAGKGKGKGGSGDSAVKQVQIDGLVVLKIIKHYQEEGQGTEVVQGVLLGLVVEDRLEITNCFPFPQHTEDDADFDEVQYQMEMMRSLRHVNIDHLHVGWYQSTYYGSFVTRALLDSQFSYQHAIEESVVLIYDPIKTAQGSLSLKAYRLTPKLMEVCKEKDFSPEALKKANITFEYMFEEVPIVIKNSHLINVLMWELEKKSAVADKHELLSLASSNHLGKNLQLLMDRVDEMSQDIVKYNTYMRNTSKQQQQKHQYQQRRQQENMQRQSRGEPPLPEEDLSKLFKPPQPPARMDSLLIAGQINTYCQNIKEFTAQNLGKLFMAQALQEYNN
inactive: [1] -0.185 | [2] 0.239 | [3] -0.385 | [4] -0.0794 | [5] -0.144 | [6] 0.0605 | [7] 0.0219 | [8] 0.0847 | [9] 0.0871 | [10] 0.0591 | [11] 0.337 | [12] 0.342 | [14] -0.198 | [15] -0.00227 | [16] 0.038 | [17] 0.206 | [18] 0.176

UCHL5 (UniProt Q9Y5K5)
Sequence of UniProt Q9Y5K5 (Q9Y5K5 whole entry): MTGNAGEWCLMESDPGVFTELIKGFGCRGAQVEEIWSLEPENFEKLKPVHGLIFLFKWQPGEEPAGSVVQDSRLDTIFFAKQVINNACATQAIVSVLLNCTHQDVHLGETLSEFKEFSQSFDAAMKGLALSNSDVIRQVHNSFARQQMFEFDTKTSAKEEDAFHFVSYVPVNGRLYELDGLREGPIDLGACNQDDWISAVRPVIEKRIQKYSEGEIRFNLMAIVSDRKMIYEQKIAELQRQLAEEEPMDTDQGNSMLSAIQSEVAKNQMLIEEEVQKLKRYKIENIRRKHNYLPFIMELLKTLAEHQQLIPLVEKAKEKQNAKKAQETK
inactive: [1] -0.0257 | [2] -0.148 | [3] -0.168 | [4] -0.283 | [5] -0.314 | [6] -0.249 | [7] 0.0718 | [8] -0.0463 | [9] -0.292 | [10] -0.0414 | [11] -0.0581 | [12] -0.0659 | [14] -0.42 | [15] -0.292 | [16] -0.0635 | [17] -0.29
active: [18] -1.02

UniProt P51784
inactive: [1] -0.051 | [2] 0.138 | [3] 0.0474 | [4] -0.248 | [5] -0.0132 | [6] 0.0405 | [7] -0.202 | [8] -0.227 | [9] 0.0778 | [10] -0.209 | [11] 0.0993 | [12] -0.126 | [13] -0.304 | [14] -0.072 | [15] -0.102 | [16] 0.104 | [17] -0.104 | [18] -0.628
